Experiment [1] can be described thus: NCI Yeast Anticancer Drug Screen. Data for the rad50 strain (AID 155).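 Further: 0% = growth of vehicle-only cultures of the same strain.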 To be noted: S. cerevisiae rad50 strain growth inhibition; at 50.0 µM; stronger effect = higher value. The gist of the method: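 Compounds were tested on a yeast strain with an engineered DNA damage repair alteration; the reported value is growth inhibition normalised to vehicle treatment.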
Experiment [2] can be described thus: NCI Yeast Anticancer Drug Screen. Data for the mec2-1 strain (AID 157). As to conditions: S. cerevisiae mec2-1 strain, at 50.0 µM, stronger effect = higher value. The gist of the method:
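Vehicle-treated cultures served as reference for growth inhibition of compound-exposed mec2-1 yeast.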

The nature of experiment [3]: NCI Yeast Anticancer Drug Screen. Data for the sgs1 mgt1 strain (AID 161).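 Further: 0% = growth of cultures given vehicle only.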 To be noted: S. cerevisiae sgs1 mgt1 strain, at 50.0 µM, stronger effect = higher value. In outline:
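Test agents were incubated with a DNA-repair-mutant yeast strain. Growth was then read and compared against vehicle-treated controls.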

The nature of experiment [4]: NCI Yeast Anticancer Drug Screen. Data for the cln2 rad14 strain (AID 165).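 Further: 0% = growth equal to vehicle treated cultures.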 To be noted: S. cerevisiae cln2 rad14 strain, at 50.0 µM, stronger effect = higher value. The gist of the method: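 Each compound was tested on cln2 rad14 yeast. Inhibition of growth was calculated against vehicle-exposed controls.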
Experiment [5] can be described thus: NCI Yeast Anticancer Drug Screen. Data for the bub3 strain (AID 167). To be noted: S. cerevisiae bub3 mutant strain, at 50.0 µM, stronger effect = higher value. In outline: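 Growth of a checkpoint-deficient yeast mutant is measured after compound exposure. Values represent inhibition relative to vehicle.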
Experiment [6] in a line: NCI Yeast Anticancer Drug Screen. Data for the mlh1 rad18 strain (AID 175). To be noted: S. cerevisiae mlh1 rad18 strain growth inhibition; at 50.0 µM; stronger effect = higher value. In outline:
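Vehicle-treated cultures served as the reference for growth inhibition in a yeast strain carrying DNA damage repair alterations exposed to each compound.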

Compounds without any hit were thinned out: in the full panel of roughly 79,000, 15% have a hit. Unmarked numbers belong to inactive results. Calls of active or inactive are those of the source. No stated cut-off is given here; in the data, active means growth inhibition above about 70%; inactive means the rest.

The source of these data is PubChem BioAssay (NCI).

`O=C1NC2(c3ccccc3)CCCCC2O1` (stereo unspecified): the growth inhibition was -4.95% in experiment [1]; -3.05% in experiment [2]; -5.95% in experiment [3]; 1.95% in experiment [4]; -6.35% in experiment [5]; -6.6% in experiment [6].

Turning to `O=S(=O)(c1ccccc1)c1ccc(CBr)cc1`, the growth inhibition is 16.1% in experiment [1]; 1.85% in experiment [2]; -10.4% in experiment [3]; 17.5% in experiment [4]; -2.55% in experiment [5]; -8.9% in experiment [6].

Turning to `CN(C)Cc1nsc(N(C)C)n1`, the growth inhibition was -4.9% in experiment [1]; -9.1% in experiment [2]; -34.2% in experiment [3]; -50% in experiment [4]; -19.1% in experiment [5]; -13.2% in experiment [6].

As to `Nc1nnnn1CCc1ccccc1`, the growth inhibition in experiment [1] is 7.75%; in experiment [2], 6.3%; in experiment [3] it was -4%; in experiment [4], -10.8%; in experiment [5], 4.4%; in experiment [6], 9.75%.

In the case of `COc1ccc(OC)c2c1ccc1c(C)c3ccccc3c(C)c12`, the growth inhibition in experiment [1] is 12.2%; in experiment [2], -1.1%; in experiment [3], 14.2%; in experiment [4], 6.8%; in experiment [5], 34.1%; in experiment [6], 26.2%.

Turning to `COc1cc(C2c3cc4c(cc3[C@@H](Nc3ccc(C#N)cc3)C3COC(=O)[C@H]23)OCO4)cc(OC)c1O` (stereo partly specified), the growth inhibition in experiment [1] was 87.5% (active); in experiment [2], 89.7% (active); in experiment [3] it was 89.5% (active); in experiment [4], 85.5% (active); in experiment [5], 89% (active); in experiment [6], 88.3% (active).

Turning to `CCNC(=O)C(CC)(CO)CO`, the growth inhibition was -16.4% in experiment [1]; -3.4% in experiment [2]; -3.95% in experiment [3]; 6.2% in experiment [4]; 0.65% in experiment [5]; 4.5% in experiment [6].

For `CCOC1NC(/N=C/c2ccc(OC)cc2)=C(C#N)C1C#N` (stereo unspecified), the growth inhibition in experiment [1] is -29.2%; in experiment [2], -6.7%; in experiment [3], -49.5%; in experiment [4], 12.4%; in experiment [5], -28.1%; in experiment [6], -35%.

Consider `CCOC(=O)C(CCC(c1ccc(OC)cc1)c1ccc(OC)cc1)C(=O)OCC`, for which the growth inhibition in experiment [1] was 29.7%; in experiment [2], -8.15%; in experiment [3], 10.2%; in experiment [4] it was 2.05%; in experiment [5], 27.6%; in experiment [6], -18.2%.

For `CC1(C)C(=O)OC(n2ccc(=O)[nH]c2=O)C1=O` (stereo unspecified), the growth inhibition was 7.15% in experiment [1]; -11.2% in experiment [2]; -7.75% in experiment [3]; -43.9% in experiment [4]; -10.8% in experiment [5]; 12.7% in experiment [6].

As to `COc1cc(S(=O)(=O)O)ccc1N=N/C(=N\Nc1ccc(S(=O)(=O)O)cc1OC)C(N)=O`, the growth inhibition in experiment [1] was -42.1%; in experiment [2] it was 5.55%; in experiment [3], 8.9%; in experiment [4] it was 18.6%; in experiment [5], -1.95%; in experiment [6] it was 7.7%.

Take `CCCCCOP(=O)(OCCCCC)C(c1ccccc1)c1ccccc1`: the growth inhibition is 1% in experiment [1]; -44.9% in experiment [2]; -4.15% in experiment [3]; -33.4% in experiment [4]; 9.5% in experiment [5]; -11.9% in experiment [6].

Turning to `Oc1ccccc1C=Nc1ccc(Cl)cn1`, the growth inhibition is 17.2% in experiment [1]; 15.2% in experiment [2]; 16.2% in experiment [3]; 21.6% in experiment [4]; 18.9% in experiment [5]; 20.8% in experiment [6].

Turning to `COC(=O)C1CCCC(=O)C1C(=O)OC` (stereo unspecified), the growth inhibition in experiment [1] is 1.35%; in experiment [2] it was 0.3%; in experiment [3], -3.45%; in experiment [4], -36.2%; in experiment [5], -23%; in experiment [6], 2.05%.

`CCC1(C#CCN2C(=O)c3ccccc3C2=O)C=CC2(CC1)OCCO2` (stereo unspecified): the growth inhibition in experiment [1] was 10.2%; in experiment [2], 18.2%; in experiment [3] it was 26.2%; in experiment [4] it was 0.6%; in experiment [5], 2.5%; in experiment [6], 48.9%.

As to `CCNCC(=O)Nc1ccc(C(=O)OC)cc1`, the growth inhibition in experiment [1] is -8%; in experiment [2], -29.4%; in experiment [3], -9.9%; in experiment [4] it was -20%; in experiment [5], 1.45%; in experiment [6] it was -28.9%.

Take `O=C(O)c1cc(Cl)cc([N+](=O)[O-])c1`: the growth inhibition in experiment [1] is 41.1%; in experiment [2], -3%; in experiment [3], 52.5%; in experiment [4], 19.3%; in experiment [5], 23%; in experiment [6] it was 52.9%.

On to `CCCC(SCC(=O)O)SCC(=O)O`, for which the growth inhibition in experiment [1] was 14.4%; in experiment [2], -6.05%; in experiment [3], -6.85%; in experiment [4] it was -41.8%; in experiment [5], -4.75%; in experiment [6], -17%.

As to `NC(=O)C(N)Cc1ccc(OCc2ccccc2)c(OCc2ccccc2)c1` (stereo unspecified), the growth inhibition in experiment [1] is 1.4%; in experiment [2], 3.35%; in experiment [3] it was 7.3%; in experiment [4] it was -12.8%; in experiment [5], 2.45%; in experiment [6] it was 26.2%.

As for `NC(CSCCC(=O)O)C(=O)O` (stereo unspecified), the growth inhibition in experiment [1] was -16.9%; in experiment [2], -10.3%; in experiment [3], -7.45%; in experiment [4], -39.6%; in experiment [5] it was -3.05%; in experiment [6], -12.4%.

For `C=CCNC(=O)/C(C)=C(\C)c1ccc(F)cc1`, the growth inhibition in experiment [1] is 4.15%; in experiment [2], 6%; in experiment [3], 3.2%; in experiment [4], -17.7%; in experiment [5] it was 2.5%; in experiment [6], -4.7%.
